Rows were chosen to be rich in hits. Some 4.7% of all compounds tested hit in one or more screens of this group.
eIF4H FP inh = inhibitors of RNA binding by human eIF4H; Q15056; eIF4H fluorescence polarization binding assay; inhibition, % at 35 µM; 0.94% of 290,000 active; AID 2012;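 further: calls also rest on retests at 20 µM and on dose response follow-up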
PABP1 MLLE inh = blocks PAM2 peptide binding to the PABP1 MLLE domain; P11940; 0.36% of 360,000 active; AID 588489; GST-MLLE / FITC-PAM2 fluorescence polarization; inhibition, % at 20 µM; in the data active means inhibition above about 35%, passing the limit was not always enough;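 further: plate controls were DMSO wells with GST-MLLE for no effect and wells lacking GST-MLLE protein for full effect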
Efflux pump inh = blocks antifungal efflux pumps in multiplex yeast assay. inhibition, % at 10 µM. S. cerevisiae Candida pump triplex, Nile Red efflux. 0.44% of 330,000 active;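 active means plate passing quality check with inhibition over a set limit, or well fluorescence over plate mean plus 4 SD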;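 further: Nile Red retained in pooled yeast measured as flow cytometry median fluorescence; 0% = buffer negative control and 100% = Enniatin B positive control; higher means more Nile Red kept so more efflux inhibition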
PABP FP inh = blocks human PABP binding to poly(A) RNA; inhibition, % at 35 µM; 1% of 290,000 active; fluorescence polarization; AID 2014;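 further: calls also rest on retests at 20 µM and on dose response follow-up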
ALR inh = human ALR oxidase inhibition via reduced H2O2; P55789; purified ALR, DTT oxidation, H2O2 HRP-luminol luminescence; inhibition, % (test concentration not listed); 3.8% of 290,000 active;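 active means mean replicate inhibition above about 79%, with every replicate also reaching it, limit read from the data; inconclusive means only one of the two criteria met; inactive means mean below limit and not every replicate reaching it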
Target sequence (P55789 whole entry, looked up): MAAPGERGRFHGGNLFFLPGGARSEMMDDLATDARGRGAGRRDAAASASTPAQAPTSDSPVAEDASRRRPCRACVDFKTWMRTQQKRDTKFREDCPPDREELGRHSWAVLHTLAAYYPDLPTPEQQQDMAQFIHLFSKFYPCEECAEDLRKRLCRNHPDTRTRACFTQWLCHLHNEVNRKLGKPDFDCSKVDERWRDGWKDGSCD
SUMO HTRF inh = inhibitors of human SUMOylation (UBC9) | AID 2006 | inhibition, % at 35 µM | HTRF SUMOylation assay, SAE1/SAE2 + UBC9, in vitro | 0.36% of 290,000 active; in the data active means inhibition above about 50%, passing the limit was not always enough; inconclusive means no clear call, values can overlap the other calls
Target sequence (P63279 whole entry, looked up): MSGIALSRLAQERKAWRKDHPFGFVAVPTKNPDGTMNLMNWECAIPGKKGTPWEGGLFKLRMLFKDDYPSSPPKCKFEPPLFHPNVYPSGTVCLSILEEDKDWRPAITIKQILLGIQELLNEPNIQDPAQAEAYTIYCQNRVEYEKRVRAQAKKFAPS
An asterisk follows results filed as active; ? = inconclusive; nt = not tested or not shown; + = active, no number. Unless noted, how the calls were made is not given here.

SMILES	eIF4H FP inh	PABP1 MLLE inh	Efflux pump inh	PABP FP inh	ALR inh	SUMO HTRF inh
COc1cc(/C=N/n2c(-c3ccccc3)n[nH]c2=S)ccc1O	-7	5	0	3	99*	-7
COC(=O)c1ccccc1NC(=O)N1c2ccccc2Sc2ccccc21	-4	9	-13	-5	-2	-20
COc1ccccc1NC(=S)NCc1ccc(F)cc1	-4	-22	0	4	-24	9
CCN1C(=O)N(C)[C@@H](c2ccccc2)C(C(=O)OC)=C1C	-11	0	0	3	1	14
CC(=O)Nc1ccc(C(=O)OCC(=O)NC2CCCCCC2)cc1	nt	3	nt	nt	nt	nt
O=C(NCCC(=O)N(Cc1ccco1)Cc1cccs1)c1ccc([N+](=O)[O-])cc1	nt	-4	nt	nt	nt	nt
O=C(CN1C(=O)c2ccccc2S1(=O)=O)c1ccc(O)c(O)c1	2	10	0	-2	?	3
COc1ccc(CCNc2nc(-c3ccc(F)cc3)c(CC(=O)O)s2)cc1OC	80	-53	0	35*	40	15
COc1ccc(NCc2nnc(-c3ccccc3)o2)cc1	-10	-15	0	5	43	9
O=C(Cc1ccccc1)N/N=C/c1cccs1	-7	13	0	5	-4	13
CC(C)c1ccc(NC2CCCN(C(=O)CSc3nncn3C)C2)cc1 (configuration not stated)	-14	-4	0	2	91*	3
O=C(CN1CCOCC1)Nc1cc([N+](=O)[O-])ccc1Cl	+	10	0	66	-6	1
O=C1CC(C(=O)N2CCN(c3ccccn3)CC2)CN1Cc1ccccc1Cl (configuration not stated)	nt	2	0	nt	nt	nt
COc1ccc(/C=N/NC2=NCCCCC2)c(OC)c1	+	-1	0	68*	1	28
Cc1ccc(C)c(OCc2nc3ccc(S(=O)(=O)Nc4c(C)n(C)n(-c5ccccc5)c4=O)cc3[nH]2)c1	8	10	0	-12	-14	-6
COc1cc(C2C(C(=O)c3cc4ccccc4o3)=C(O)C(=O)N2c2cc(C)on2)cc(OC)c1OC (configuration not stated)	-1	-13	0	5	-1	7
O=C(CSc1nc2ccccc2s1)NC1CCS(=O)(=O)C1 (configuration not stated)	-4	31	0	-13	90*	4
CCCNC(=O)OC[C@H]1O[C@H](CCO/N=C(\C)CCN2CCc3nc(-c4ccccc4)c(-c4ccccc4)cc3C2)C=C[C@@H]1Oc1ccc(OC)cc1	68*	nt	0	8	-3	-16
CCN(CC)c1ccc(NC(=O)CCS(=O)(=O)c2cccc3nsnc23)c(C)c1	3	-14	0	1	99*	4
COCCNC(=O)C1(C)CCCN(Cc2cc(C(F)(F)F)ccc2Cl)C1 (configuration not stated)	nt	0	nt	nt	nt	nt
Cc1ccc(-c2csc(N3CCC(C(N)=O)CC3)n2)cc1	nt	1	0	nt	31	nt
Cn1nc(C(C)(C)C)cc1C(=O)N1CCC(C)(C(=O)NS(=O)(=O)C2CC2)C1 (configuration not stated)	nt	-3	nt	nt	nt	nt
N/C(=N\C(=S)Nc1ccccc1)c1ccccc1	-7	30	0	-5	nt	2
Cn1c(SCC(=O)NNC(=O)c2ccccc2Br)nnc1C(F)(F)F	nt	-13	0	nt	nt	nt
CCOc1ccccc1N1CC(C(=O)Nc2cc(Cl)ccc2-n2cncn2)CC1=O (configuration not stated)	nt	-3	0	nt	-6	nt
SMILES	eIF4H FP inh	PABP1 MLLE inh	Efflux pump inh	PABP FP inh	ALR inh	SUMO HTRF inh
COc1cc(C(=S)N2CCCCC2)ccc1OCC(=O)Nc1ccccc1Cl	-7	19	0	5	-10	3
Cn1ccnc1SCC(=O)Nc1ccc2ccccc2c1	-10	-82	0	-13	11	17
C=CCn1c(C(C)NC(=O)c2ccccc2C)n[nH]c1=S (configuration not stated)	-8	-6	0	14	64	6
Oc1ccc2ccccc2c1C1Nc2cccc3cccc(c23)N1	77*	-10	0	50*	-5	?
O=C(Nc1ccc(O)cc1)c1ccc2c(c1)C(=O)N(N1C(=O)c3ccccc3C1=O)C2=O	-14	-1	0	-7	91*	4
COc1ccc(NC(=O)C(C)Sc2ccccc2)cc1 (configuration not stated)	-9	-99	0	18	-6	11
CCOC(=O)c1sc(-c2ccc(Cl)cc2Cl)nc1O	-1	19	0	-10	97*	35
O=c1c(O)cccc2cc(O)c(O)c(O)c12	102*	38*	0	94*	100*	?
Cc1ccc(C)n1-c1sc2c(c1C(=O)O)CCCC2	96	16	0	14	96*	15
N#CC1(c2ccccc2)CCN(S(=O)(=O)c2ccc(OC(F)(F)F)cc2)CC1	-6	2	0	10	1	-6
O=c1c(C(c2c(O)nc3n(c2=O)CCS3)c2cccc3ccccc23)c(O)nc2n1CCS2	21	27	0	37	96*	17
Cc1cccc(-c2nc(CS(=O)CC(=O)NCc3ccco3)c(C)o2)c1 (configuration not stated)	-8	5	0	-3	99*	15
O=C(CSCc1ccc(Cl)cc1)Nc1ccccc1O	1	-2	0	-15	-9	11
COc1ccc2[nH]c(C(=O)O)c(NS(=O)(=O)c3ccc(C)cc3C)c2c1	6	-7	0	10	98*	6
C/C(=N\NC(=O)c1cc(O)cc(O)c1)c1ccc(NC(=O)Cc2ccccc2)cc1	101*	3	0	94*	14	nt
COc1cc(Cn2c(-c3ccc(O)c(OC)c3)nc3ccccc32)ccc1O	-2	2	0	-9	99*	-4
S=C(NCCCN1CCOCC1)NCCCN1CCOCC1	-11	41*	0	2	-6	-2
O=C(NCc1ccc2c(c1)OCO2)c1cc(-c2ccccc2)c(N2CCOCC2)s1	-13	-13	0	17	9	-13
CCOC(=O)c1sc(N)c(C#N)c1COC(=O)CNC(=O)c1ccccc1	133	-104	0	126*	nt	7
OC[C@H]1O[C@@H](n2cnc3c(Nc4ccccc4)ncnc32)[C@H](O)[C@@H]1O	+	3	0	116*	-8	-8
CCCSc1ccc([C@@H]2[C@@H]3C(=O)N(C)C(=O)[C@@H]3[C@]3(C(=O)OC)CCCN23)cc1OC	nt	14	0	nt	2	nt
C[C@@H]1O[C@@H](O[C@@H]2C(=O)c3c(O)cc(O)cc3O[C@H]2c2ccc(O)c(O)c2)[C@H](O)[C@H](O)[C@H]1O	nt	-4	0	nt	99*	nt
